High-throughput results: PubChem BioAssay, National Center for Advancing Translational Sciences (NCATS)
Only a selection was taken, and hits are over-represented in it overall.
nsP2pro primary = blocks chikungunya virus nsP2 protease peptide cleavage | Q8JUX6 | FRET peptide cleavage, nsP2pro, fluorescence 1 h | Potency, µM (top dose mostly 24.9 µM), without a hit: at the highest dose activity change, negative = inhibition, hits mostly inhibitors | 1.1% of 31,000 active | AID 1964107; note: nearly all actives have a fitted effect of over 60% in size
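Recombinant nsP2pro (150 nM) was preincubated with compound 15 min at room temperature in 10 mM Tris-HCl pH 8.0, 0.01% Tween 20. Peptide 2 FRET substrate (2.5 uM) was then added and fluorescence read after 1 h. Seven-point series, up to 25 uM.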
nsP2 cell sec = inhibits CHIKV nsP2 protease in cells | 10% of 450 active | shares compounds with nsP2pro primary | cell-based CHIKV nsP2 protease reporter assay | Potency, µM (highest dose often 51.1 µM), without a hit: top-dose activity change, negative = inhibition, usual class: inhibitors; note: nearly all actives have a fitted effect of over 70% in size
NSP2 full ctr = full-length CHIKV NSP2 protease inhibition, selectivity. shares compounds with nsP2pro primary. Full-length CHIKV NSP2 protease enzymatic counterscreen. Potency, µM (series often up to 50.7 µM), for inactives: at the top dose activity change, negative = inhibition, hits mostly inhibitors. 39% of 410 active. AID 1964101; note: nearly all actives have a fitted effect of over 65% in size
Furin counterscr = human furin inhibition, counterscreen for nsP2pro inhibitors. Potency, µM (top dose mostly 50.6 µM), without a hit: top-dose activity change, negative = inhibition, hits mostly inhibitors. Recombinant human furin enzymatic counterscreen, fluorogenic substrate. shares compounds with nsP2pro primary. 6% of 410 active. AID 1964102
nsP2 NS23 pep = blocks CHIKV nsP2 protease cleavage of endogenous NS2/3 peptide. 34% of 410 active. Potency, µM (top dose mostly 51 µM), for inactives: at the top dose activity change, negative = inhibition, actives largely listed as inhibitors. Purified CHIKV nsP2 protease, endogenous NS2/3 peptide cleavage. AID 1964103. shares compounds with nsP2pro primary; note: nearly all actives have a fitted effect of over 55% in size
Papain cs = selectivity counter-screen for CHIKV nsP2 protease inhibitors: papain | 5% of 410 active | Potency, µM (highest dose often 51 µM), without a hit: at the highest dose activity change, negative = inhibition, actives largely listed as inhibitors | purified papain protease activity, enzymatic inhibition | shares compounds with nsP2pro primary | AID 1964104
Target sequence (P00784 whole entry, looked up): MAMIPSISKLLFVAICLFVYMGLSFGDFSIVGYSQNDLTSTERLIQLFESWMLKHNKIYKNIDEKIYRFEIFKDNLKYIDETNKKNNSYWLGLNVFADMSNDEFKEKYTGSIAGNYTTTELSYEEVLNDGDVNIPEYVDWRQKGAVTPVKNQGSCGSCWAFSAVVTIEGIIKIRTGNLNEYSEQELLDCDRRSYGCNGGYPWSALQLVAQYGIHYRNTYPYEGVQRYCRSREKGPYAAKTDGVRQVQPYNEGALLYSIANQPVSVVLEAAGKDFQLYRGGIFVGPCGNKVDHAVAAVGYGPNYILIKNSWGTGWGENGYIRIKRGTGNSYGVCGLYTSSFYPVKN
nsP2pro confirm = confirmation of CHIKV nsP2 protease inhibitors | shares compounds with nsP2pro primary | 43% of 410 active | CHIKV nsP2 protease enzymatic activity, qHTS | Potency, µM (doses to about 25.5 µM), without a hit: top-dose activity change, negative = inhibition, hits mostly inhibitors | AID 1964105; note: nearly all actives have a fitted effect of over 75% in size
HCV NS3 4A cs = selectivity counter-screen for CHIKV nsP2 protease inhibitors: HCV NS3/4A. shares compounds with nsP2pro primary. HCV NS3/4A protease biochemical counterscreen. Potency, µM (highest dose often 50.9 µM), usual class: inhibitors. 20% of 410 active; note: nearly all actives have a fitted effect of over 55% in size
Starred values were filed as active, the others as inactive; i = inactive; ? = inconclusive; [ ] = dose if it differs, or a comment. Calls come from the whole dose curve. % is set by controls: 0 for no effect and ±100 for the full control effect; potency is the fitted concentration of half-maximal effect.

SMILES | nsP2pro primary | others
O=C(Cc1ccccn1)N1CCC(C(=O)N2CCC(c3nc4ncccc4[nH]3)CC2)CC1 | i
Cc1cccc(C(=O)Nc2ccc(N3CCC(N4CCCCC4)CC3)c(C(=O)O)c2)c1 | 5.01µM* | nsP2 cell sec=11.4%;NSP2 full ctr=4.61µM*;Furin counterscr=?;nsP2 NS23 pep=14.6µM*;Papain cs=-4.1%;nsP2pro confirm=7.11µM*;HCV NS3 4A cs=2.59µM*
CC(C)(O)C1CC(=O)C2(C)C(CCC3(C)C(c4ccoc4)OC(=O)C4OC432)C12CCC(=O)OC2 (stereo unspecified) | 0.858µM* | nsP2 cell sec=1.8%[17.6 µM];NSP2 full ctr=?;Furin counterscr=6.0%[17.3 µM];nsP2 NS23 pep=-19.4%[17.2 µM];Papain cs=-8.2%[17.2 µM];nsP2pro confirm=?;HCV NS3 4A cs=?
Cc1ccc(-c2cc(C(=O)Nc3ccc(-c4nn[nH]n4)cc3)c3ccccc3n2)cc1C | i
COc1cc(O)c(C(CC(=O)N2CCCC(C(C)C)C2)c2ccc3c(c2)OCO3)c(OC)c1 (stereo unspecified) | -2.4%[39.2 µM]
O=C1Nc2ccccc2/C1=C\c1ccc(O)c(Cl)c1 | i
OCCN1CCN(CCCN2c3ccccc3Sc3ccc(C(F)(F)F)cc32)CC1 | 25.0%
CCCCOC(=O)NS(=O)(=O)c1sc(CC(C)C)cc1-c1ccc(Cn2ccnc2)cc1 | 256.4%
NC1=N[C@@](c2cccc(-c3cncnc3)c2)(c2ccnc(C(F)F)c2)c2cccc(F)c21 | -4.1%
Cc1cc(C)nc(NC(=S)N2CCN(c3nccc4occc34)CC2)c1 | -2.9%
[2H]C([2H])([2H])C(O)(CCO[C@@H](C)[C@H]1CC[C@H]2/C(=C/C=C3\C[C@@H](O)C[C@H](O)C3=C)CCC[C@]12C)C([2H])([2H])[2H] | -9.5%
CCOC(=O)c1c(C)[nH]c(CCC(=O)Nc2ccccc2C(F)(F)F)c1C | -24.2%
CNC(=O)c1ccccc1Nc1nc(Nc2ccc3c(c2OC)CCC[C@H](N2CCN(CCO)CC2)C3)ncc1Cl | 83.8%
Nc1cccc(C(OCCN2CCCCC2)c2cc3nccc(C(=O)O)c3s2)c1 (stereo unspecified) | -7.5%
Cn1cc(-c2cnc(Nc3ccc(F)cc3)c3c2CCO3)cn1 | -5.4%[39.2 µM]
C=CCSc1nnc(-c2cccc3ccccc23)o1 | 1.8%
c1ccc(CN(Cc2ccccc2)Cc2nnc(-c3cc4ccccc4[nH]3)s2)cc1 | 8.91µM* | nsP2 cell sec=24.5%;NSP2 full ctr=11.6%;Furin counterscr=-4.9%;nsP2 NS23 pep=27.0%;Papain cs=2.2%;nsP2pro confirm=2.0%;HCV NS3 4A cs=i
O=C(O)CC(O)C(=O)O (stereo unspecified) | -17.9%
O=C(NCc1ccccc1)c1cnc2n1CCN(Cc1ccccc1)CC2 | i
CCOc1ccc(/C=C(\C#N)C(=O)Nc2sc3c(c2C(=O)OC)C(C(=O)OC)CC3)cc1OC (stereo unspecified) | 0.849µM* | nsP2 cell sec=-0.7%;NSP2 full ctr=?;Furin counterscr=2.3%;nsP2 NS23 pep=5.8µM*;Papain cs=-4.4%;nsP2pro confirm=4µM*;HCV NS3 4A cs=i
O=C1NC2(CCN(Cc3ccccn3)C2)Oc2ccccc21 (stereo unspecified) | i
CCCCOc1ccc(C(=O)CCN2CCCCC2)cc1 | 2.21µM* | nsP2 cell sec=?;NSP2 full ctr=10.3µM*;Furin counterscr=?;nsP2 NS23 pep=13µM*;Papain cs=?;nsP2pro confirm=8.96µM*;HCV NS3 4A cs=i
C[C@H](N)C(=O)Nc1cccc(-c2nn3c(=O)cc(N4CCNCC4)nc3s2)c1 | i
OCc1ccc(O[C@@H]2O[C@H](CO)[C@@H](O)[C@H](O)[C@H]2O)cc1 | -12.9%
Cc1noc(-c2ccccc2OC2CCNC2)n1 (stereo unspecified) | i
SMILES | nsP2pro primary | others
COc1ccc(C(=O)N(Cc2ccco2)Cc2ccco2)c(O)c1 | 5.01µM* | nsP2 cell sec=20.6µM*;NSP2 full ctr=?;Furin counterscr=-7.4%;nsP2 NS23 pep=?;Papain cs=-6.0%;nsP2pro confirm=?;HCV NS3 4A cs=?
CCN1CCN(c2ncc3c(n2)CCN(Cc2ccc(OC(C)C)cc2)C3)CC1 | -11.6%
N#Cc1cccc(-c2ccc(CNc3nc(-c4ccccc4C(F)(F)F)nc4ccccc34)cc2)c1 | -2.5%
CCN1CCN(c2ncc3c(n2)CCN(Cc2cc(F)cc(F)c2)C3)CC1 | -6.8%
CCc1ccc(NCc2cccn2-c2nnc(N3CCCCCC3)s2)cc1 | ? | nsP2 cell sec=?
O=C(NCc1cccc(O)c1)Nc1nc(-c2ccncc2)cs1 | 22.3%
CC(=O)c1ccc(NC(=O)N[C@H]2CO[C@H]3[C@@H]2OC[C@@H]3Nc2nccc(-c3ccco3)n2)cc1 | -11.1%
COc1cc(/C=C/c2cn(-c3ccc(C(=O)O)cc3)nc2/C=C/c2ccc(O)c(OC)c2)ccc1O | 211.8%
CC(=O)Nc1cc2c(s1)CNCC2 | 2.0%
Cc1cc(C)nc(NC(=S)N2CCN(c3ccc(F)c(F)c3)CC2)c1 | 3.0%
O=C(OCC#CCSc1nnc(-c2ccc3ccccc3c2)o1)c1ccc(F)cc1 | -7.3%
O=C(O)c1ccc(-c2noc(-c3ccc(Cl)cc3)n2)cc1 | i
Brc1ccc(CN2CCc3nc(N4CCN(c5ncccn5)CC4)ncc3C2)cc1 | 33.4%
C=CCNc1nnc(-c2cccc3ccccc23)o1 | ? | nsP2 cell sec=25.7%;NSP2 full ctr=23.1µM*;Furin counterscr=?;nsP2 NS23 pep=?;Papain cs=-3.6%;nsP2pro confirm=7.11µM*;HCV NS3 4A cs=?
CCCCCC/C=C\CCCCCCCC(=O)O | 10.4%
Cc1nn(-c2ccc(C(C)C)cc2)c(C)c1[C@@H]1C=C[C@@H](NC(=O)NC(C)C)C1 | 7.6%[39.2 µM]
CC1NC(=O)CNC(=O)C(C(C)C)NC(=O)C2CCCN2C(=O)C(C(C)C)NC(=O)C(Cc2c[nH]c3ccccc23)NC1=O (stereo unspecified) | -3.6%[10 µM]
CC1(C)OC(=O)CC(O)C2(C)C1CC(=O)C1(C)C2C(O)CC2(C)C(c3ccoc3)OC(=O)C3OC321 (stereo unspecified) | ? | nsP2 cell sec=9.9%[17.6 µM];NSP2 full ctr=-18.8%[17.3 µM];Furin counterscr=-4.7%[17.3 µM];nsP2 NS23 pep=-9.8%[17.2 µM];Papain cs=-6.1%[17.2 µM];nsP2pro confirm=-16.3%[8.62 µM];HCV NS3 4A cs=i
Fc1ccccc1N1CCN(c2ncc3c(n2)CCN(Cc2ccc(Br)s2)C3)CC1 | 2.1%
